This note sets out measurements from the supplement of paper PMC5662767.

“And” between values parts separate entries of the source, which are not always exact repeats. Equal values may be shown once. Where a name gives a salt, the structure may show the parent alone.

The assay deals with Drosophila S2 cl14 SmoIP sensor cells. In words: normalized SmoIP GFP fluorescence (untreated unstimulated = 0%, untreated Hh-stimulated = 100%); higher = more Smo activation sensor fluorescence. As to conditions: compound concentration: 2 uM, 24 h.
[1] abbreviates: stimulation: Hh conditioned medium (+Hh).
Where [2] appears, read: stimulation: mock conditioned medium (-Hh).
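Note: flow cytometry read-out as median GFP intensity of gated cells, compounds added 30 min before Hh-conditioned or mock medium, mock-treated cells serving as unstimulated baseline.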

For the compound `Cc1cc(OCc2nnc(SC3CCCC3)n2-c2cccnc2)ccc1-c1ccc(S(C)(=O)=O)cc1`, the “normalized SmoIP GFP fluorescence” value by setting is: under setting [1], 96.7%; under setting [2], 13.7%.

With `COC(=O)C1=C(C)NC(C)=C(C(=O)OCCN2CCN(C(c3ccccc3)c3ccccc3)CC2)C1c1cccc([N+](=O)[O-])c1` (stereo unspecified) [Manidipine(Manyper)], the “normalized SmoIP GFP fluorescence” value runs as follows: under setting [1], 118%; under setting [2], 3.85%.

For `CCOC(=O)c1ccc(N2NC(=O)C(=Cc3ccc([N+](=O)[O-])o3)C2=O)cc1`, the “normalized SmoIP GFP fluorescence” value reads like this: under setting [1], 119%; under setting [2], 8.94%.

As to `CC(C)(C)NC(=O)[C@H]1CC[C@H]2[C@@H]3CC[C@H]4NC(=O)C=C[C@]4(C)[C@H]3CC[C@]12C` [Finasteride], the “normalized SmoIP GFP fluorescence” value was 77.5% under setting [1] and -9.32% under setting [2].

Consider `C=CC(=O)Nc1cccc(Nc2nc(Nc3ccc(OCCOC)cc3)ncc2F)c1`, for which the “normalized SmoIP GFP fluorescence” value under setting [1] was 116% and the “normalized SmoIP GFP fluorescence” value under setting [2] is -2.31%.

On to `COc1ccc(CNC(=O)Nc2ncc([N+](=O)[O-])s2)cc1`, for which the “normalized SmoIP GFP fluorescence” value is, setting by setting: under setting [1], 111%; under setting [2], -11%.

Turning to `CC(C)(C#N)c1cc(Cn2cncn2)cc(C(C)(C)C#N)c1` [Anastrozole], the “normalized SmoIP GFP fluorescence” value runs as follows: under setting [1], 109%; under setting [2], -2.96%.

Turning to `O=S(=O)(c1cccc2cnccc12)N1CCCNCC1` [Fasudil-HCl(HA-1077)], the “normalized SmoIP GFP fluorescence” value is 97% under setting [1] and -3.93% under setting [2].

In the case of `CNC(=O)c1nn(C)c2c1C(C)(C)Cc1cnc(Nc3ccc(N4CCN(C)CC4)cc3)nc1-2`, the “normalized SmoIP GFP fluorescence” value under setting [1] is 107% and the “normalized SmoIP GFP fluorescence” value under setting [2] is -11.7%.

On to `COC(=O)N[C@H](C(=O)N1CCC[C@H]1c1ncc(-c2ccc(-c3ccc(-c4cnc([C@@H]5CCCN5C(=O)[C@@H](NC(=O)OC)C(C)C)[nH]4)cc3)cc2)[nH]1)C(C)C`, for which the “normalized SmoIP GFP fluorescence” value under setting [1] is 112% and the “normalized SmoIP GFP fluorescence” value under setting [2] was 7.39%.

As to `COc1cc(F)c(C(C)C)cc1-c1ccc(C(F)(F)F)cc1CN1C(=O)O[C@H](c2cc(C(F)(F)F)cc(C(F)(F)F)c2)[C@@H]1C` [anacetrapib-mk-0859], the “normalized SmoIP GFP fluorescence” value was 146% under setting [1] and -8.59% under setting [2].

With `CNCc1cc(-c2ccccc2F)n(S(=O)(=O)c2cccnc2)c1`, the “normalized SmoIP GFP fluorescence” value runs as follows: under setting [1], 126%; under setting [2], -15.1%.

In the case of `Cc1ccccc1-n1c(Cn2nc(-c3cccc(O)c3)c3c(N)ncnc32)nc2cccc(C)c2c1=O`, the “normalized SmoIP GFP fluorescence” value runs as follows: under setting [1], 101%; under setting [2], -5.98%.

For `O=C(O)/C=C/c1ccc(Cn2ccnc2)cc1` [Ozagrel], the “normalized SmoIP GFP fluorescence” value by setting is: under setting [1], 116%; under setting [2], -2.46%.

Turning to `Cn1cc(/C=C2\C(=O)Nc3cccnc32)c2ccccc21`, the “normalized SmoIP GFP fluorescence” value was 158% under setting [1] and 60.2% under setting [2].

For the compound `CC(=O)OCC(=O)NCCCOc1cccc(CN2CCCCC2)c1` [roxatidine-acetate-hcl], the “normalized SmoIP GFP fluorescence” value runs as follows: under setting [1], 142%; under setting [2], -6.97%.

Regarding `CC(C)(C)NC[C@H](O)COc1nsnc1N1CCOCC1` [timolol-maleate], the “normalized SmoIP GFP fluorescence” value by setting is: under setting [1], 111%; under setting [2], -1.51%.

Regarding `CC(C)NCC(O)c1ccc(O)c(O)c1` (stereo unspecified) [Isoprenaline-hydrochloride], the “normalized SmoIP GFP fluorescence” value is, setting by setting: under setting [1], 141%; under setting [2], -14.1%.

On to `CS(=O)(=O)N1CCc2c(-c3cnc(N)nc3)nc(N3CCOCC3)nc21`, for which the “normalized SmoIP GFP fluorescence” value was 134% under setting [1] and -15.8% under setting [2].

On to `CCCCNC(=O)NS(=O)(=O)c1ccc(C)cc1` [tolbutamide], for which the “normalized SmoIP GFP fluorescence” value is 108% under setting [1] and -16.8% under setting [2].

On to `CCCCCCCCOc1ccccc1C(=O)Nc1ccc(C(=O)OCC[N+](C)(CC)CC)cc1` [otilonium-bromide], for which the “normalized SmoIP GFP fluorescence” value under setting [1] was found to be 109% and the “normalized SmoIP GFP fluorescence” value under setting [2] was -1.85%.

As to `Cc1ccc2nc(NCCN)c3ncc(C)n3c2c1`, the “normalized SmoIP GFP fluorescence” value is, setting by setting: under setting [1], 137%; under setting [2], -9.4%.

Turning to `C[C@H](NC(=O)Cc1cc(F)cc(F)c1)C(=O)N[C@H](C(=O)OC(C)(C)C)c1ccccc1`, the “normalized SmoIP GFP fluorescence” value runs as follows: under setting [1], 146%; under setting [2], 4.93%.

Take `C[C@]1(c2nc3c(C(N)=O)cccc3[nH]2)CCCN1`: the “normalized SmoIP GFP fluorescence” value was 117% under setting [1] and -2.96% under setting [2].

Take `Cc1cccc(-c2[nH]ncc2-c2ccc3ncccc3n2)n1` [repsox]: the “normalized SmoIP GFP fluorescence” value is 109% under setting [1] and -0.378% under setting [2].

As to `CC(C)[C@H](O)C(=O)N[C@@H](C)C(=O)N[C@@H]1C(=O)N(C)CCc2ccccc21`, the “normalized SmoIP GFP fluorescence” value was determined as 98.8% under setting [1] and 13.8% under setting [2].

Regarding `CC(C)N(CCCNC(=O)Nc1ccc(C(C)(C)C)cc1)C[C@H]1O[C@@H](n2ccc3c(N)ncnc32)[C@H](O)[C@@H]1O`, the “normalized SmoIP GFP fluorescence” value is, setting by setting: under setting [1], 106% and 111%; under setting [2], -4.13% and -1.12%.

Consider `CC(C)CN(C[C@@H](O)[C@H](Cc1ccccc1)NC(=O)O[C@H]1CO[C@H]2OCC[C@H]21)S(=O)(=O)c1ccc(N)cc1` [Darunavir-Ethanolate(Prezista)], for which the “normalized SmoIP GFP fluorescence” value is, setting by setting: under setting [1], 101%; under setting [2], -5.54%.

For `O=C(O)c1ccc(N2C(=O)/C(=C\c3ccc(-c4ccc([N+](=O)[O-])cc4)o3)C=C2c2ccccc2)cc1` [4e1rcat], the “normalized SmoIP GFP fluorescence” value is 105% under setting [1] and -0.265% under setting [2].

Take `COc1ccc(CNc2nc(N3CCC[C@H]3CO)ncc2C(=O)NCc2ncccn2)cc1Cl` [avanafil]: the “normalized SmoIP GFP fluorescence” value by setting is: under setting [1], 106%; under setting [2], -2.31%.

For `CS(=O)(=O)CCNCc1ccc(-c2ccc3ncnc(Nc4ccc(OCc5cccc(F)c5)c(Cl)c4)c3c2)o1` [Lapatinib-Ditosylate], the “normalized SmoIP GFP fluorescence” value came to 253% under setting [1] and 9% under setting [2].

In the case of `CNC(=O)Nc1ccc(-c2nc(N3CC4CCC(C3)O4)c3cnn(C4CCC5(CC4)OCCO5)c3n2)cc1`, the “normalized SmoIP GFP fluorescence” value is 41.3% under setting [1] and -8.33% under setting [2].

`CN(C)CCC(c1ccc(Cl)cc1)c1ccccn1` (stereo unspecified) [Chlorpheniramine-maleate]: the “normalized SmoIP GFP fluorescence” value runs as follows: under setting [1], 106%; under setting [2], -12.2%.
